# In PubChem BioAssay (NCI):
# This is part of a sample that, as a whole, favours compounds with a hit. Of some 79,000 tested, about 15% had one in any assay. A number with no mark means an inactive call. Calls of active or inactive are those of the source. No stated cut-off is given here; in the data, active means growth inhibition above about 70%; inactive means the rest.
# How the values were obtained:
# [1] = NCI Yeast Anticancer Drug Screen. Data for the sgs1 strain (AID 173);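 further: 0% = growth of vehicle-only control cultures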; conditions: S. cerevisiae sgs1 mutant, stronger effect = higher value
# Outline: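 Vehicle-treated cultures served as reference for growth inhibition of a yeast strain altered in DNA damage repair or cell cycle control after compound exposure.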
# [2] = NCI Yeast Anticancer Drug Screen. Data for the mlh1 rad18 strain (AID 175); conditions: S. cerevisiae mlh1 rad18 strain growth inhibition, stronger effect = higher value
# Outline: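 Inhibition values reflect reduced growth of mutant yeast versus vehicle-treated controls following compound exposure; the mutations affect DNA damage repair.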
# [3] = NCI Yeast Anticancer Drug Screen. Data for the rad18 strain (AID 177); conditions: S. cerevisiae rad18 mutant growth inhibition, stronger effect = higher value
# Outline: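 Steps: expose repair-mutant yeast to compound; measure growth; express as inhibition relative to vehicle control.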
# [4] = NCI Yeast Anticancer Drug Screen. Data for the rad52 strain (AID 147);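 further: 0% = growth of vehicle-treated control cultures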; conditions: S. cerevisiae rad52 mutant growth inhibition, stronger effect = higher value
# Outline: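 Inhibition of yeast growth, referenced to vehicle controls, was the measured output for a strain with defective DNA damage repair.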
# [5] = NCI Yeast Anticancer Drug Screen. Data for the wt1 strain (AID 149);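 further: 0% = growth of vehicle-treated wt1 cultures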; conditions: S. cerevisiae wt1 strain (SPY 50644) growth inhibition, stronger effect = higher value
# Outline: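 wt1 strain grown with compound or vehicle; inhibition taken from the growth difference.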
# [6] = NCI Yeast Anticancer Drug Screen. Data for the rad50EPP+ strain (AID 151);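 further: 0% = growth of vehicle-treated control cultures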; conditions: S. cerevisiae rad50 mutant strain, stronger effect = higher value
# Outline: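 Genetically defined yeast (rad50EPP+, DNA damage repair alteration) is grown with compound, and inhibition of growth is expressed relative to vehicle-treated controls.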
# [7] = NCI Yeast Anticancer Drug Screen. Data for the rad50 strain (AID 155);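 further: 0% = growth of vehicle-only cultures of the same strain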; conditions: S. cerevisiae rad50 strain growth inhibition, stronger effect = higher value
# Outline: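 DNA repair mutant yeast, compound exposure, growth read-out; inhibition is taken relative to vehicle.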
# [8] = NCI Yeast Anticancer Drug Screen. Data for the mec2-1 strain (AID 157); conditions: S. cerevisiae mec2-1 strain, stronger effect = higher value
# Outline: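 Each compound was tested on mec2-1 yeast, a strain altered in DNA damage repair or cell cycle control. Growth inhibition is reported relative to vehicle.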
# [9] = NCI Yeast Anticancer Drug Screen. Data for the rad14 strain (AID 159);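 further: 0% = growth of vehicle-treated control cultures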; conditions: S. cerevisiae rad14 strain growth inhibition, stronger effect = higher value
# Outline: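 DNA repair-defective yeast, compound-exposed; % growth inhibition derived by comparison with vehicle-treated controls.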
# [10] = NCI Yeast Anticancer Drug Screen. Data for the sgs1 mgt1 strain (AID 161);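 further: 0% = growth of cultures given vehicle only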; conditions: S. cerevisiae sgs1 mgt1 strain, stronger effect = higher value
# Outline: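 Read-out: growth inhibition vs vehicle controls. Cells: mutant yeast strain deficient in DNA damage repair.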
# [11] = NCI Yeast Anticancer Drug Screen. Data for the CLN2oe strain (AID 163);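 further: 0% = growth of vehicle-only control cultures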; conditions: S. cerevisiae CLN2oe strain, stronger effect = higher value
# Outline: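 First, the altered yeast strain was treated with each compound; second, its growth was measured; finally, inhibition was derived by comparison with vehicle controls.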
# [12] = NCI Yeast Anticancer Drug Screen. Data for the cln2 rad14 strain (AID 165);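 further: 0% = growth equal to vehicle treated cultures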; conditions: S. cerevisiae cln2 rad14 strain, stronger effect = higher value
# Outline: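 Test compounds were added to cln2 rad14 yeast cultures; inhibition of growth was then determined by comparison with vehicle treatment.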
# [13] = NCI Yeast Anticancer Drug Screen. Data for the bub3 strain (AID 167); conditions: S. cerevisiae bub3 mutant strain, stronger effect = higher value
# Outline: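 In this screen, a yeast mutant lacking normal mitotic checkpoint function is challenged with compound. Relative growth versus vehicle gives the inhibition value.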
# [14] = NCI Yeast Anticancer Drug Screen. Data for the mlh1 strain (AID 171);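 further: 0% = growth of vehicle-treated control cultures of the same strain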; conditions: S. cerevisiae mlh1 strain growth inhibition, stronger effect = higher value
# Outline: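 Inhibition values reflect reduced yeast growth in the presence of compound, referenced to vehicle controls, using a strain chosen for its alteration in DNA repair or cell cycle control.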
# [15] = at 5.0 µM (retest, dose inferred, filed as 0.5)
# [16] = at 50.0 µM (retest, dose inferred, filed as 5.0)
smiles,measurement,setting,value
C=C(CCCO)[C@@H]1CC[C@@](C)(O)[C@H]1C,growth inhibition,[1]; at 1.2 µM,-35%
same,growth inhibition,[1]; at 3.7 µM,-28%
same,growth inhibition,[1]; at 11.0 µM,-31%
same,growth inhibition,[1]; at 33.0 µM,-29%
same,growth inhibition,[1]; at 100.0 µM,-39%
same,growth inhibition,[2]; [15],36%
same,growth inhibition,[2]; [16],87% (active)
same,growth inhibition,[2]; at 50.0 µM,43.3%
same,growth inhibition,[3]; at 1.2 µM,-38%
same,growth inhibition,[3]; at 3.7 µM,-38%
same,growth inhibition,[3]; at 11.0 µM,-45%
same,growth inhibition,[3]; at 33.0 µM,-46%
same,growth inhibition,[3]; at 100.0 µM,-66%
CCOC(=O)C(NC(=O)CC)(N1CCN(c2cc3c(cc2F)c(=O)c(C(=O)O)cn3C2CC2)CC1)C(F)(F)F (stereo not drawn),growth inhibition,[4]; at 1.2 µM,0%
same,growth inhibition,[4]; at 3.7 µM,3%
same,growth inhibition,[4]; at 11.0 µM,44%
same,growth inhibition,[4]; at 33.0 µM,91% (active)
same,growth inhibition,[4]; at 100.0 µM,97% (active)
same,growth inhibition,[5]; at 1.2 µM,-2%
same,growth inhibition,[5]; at 3.7 µM,1%
same,growth inhibition,[5]; at 11.0 µM,0%
same,growth inhibition,[5]; at 33.0 µM,14%
same,growth inhibition,[5]; at 100.0 µM,66%
same,growth inhibition,[6]; at 1.2 µM,-1%
same,growth inhibition,[6]; at 3.7 µM,1%
same,growth inhibition,[6]; at 11.0 µM,3%
same,growth inhibition,[6]; at 33.0 µM,3%
same,growth inhibition,[6]; at 100.0 µM,11%
same,growth inhibition,[7]; at 1.2 µM,0%
same,growth inhibition,[7]; at 3.7 µM,5%
same,growth inhibition,[7]; [15],-10%
same,growth inhibition,[7]; at 11.0 µM,47%
same,growth inhibition,[7]; at 33.0 µM,90% (active)
same,growth inhibition,[7]; [16],61%
same,growth inhibition,[7]; at 50.0 µM,91.5% (active)
same,growth inhibition,[7]; at 100.0 µM,97% (active)
same,growth inhibition,[8]; at 1.2 µM,-1%
same,growth inhibition,[8]; at 3.7 µM,-5%
same,growth inhibition,[8]; [15],0%
same,growth inhibition,[8]; at 11.0 µM,1%
same,growth inhibition,[8]; at 33.0 µM,47%
same,growth inhibition,[8]; [16],6%
same,growth inhibition,[8]; at 50.0 µM,84.1% (active)
same,growth inhibition,[8]; at 100.0 µM,96% (active)
same,growth inhibition,[9]; at 1.2 µM,0%
same,growth inhibition,[9]; at 3.7 µM,2%
same,growth inhibition,[9]; at 11.0 µM,6%
same,growth inhibition,[9]; at 33.0 µM,29%
same,growth inhibition,[9]; at 100.0 µM,91% (active)
same,growth inhibition,[10]; [15],-2%
same,growth inhibition,[10]; [16],15%
same,growth inhibition,[10]; at 50.0 µM,28.6%
same,growth inhibition,[11]; at 1.2 µM,1%
same,growth inhibition,[11]; at 3.7 µM,3%
same,growth inhibition,[11]; at 11.0 µM,-3%
same,growth inhibition,[11]; at 33.0 µM,21%
same,growth inhibition,[11]; at 100.0 µM,86% (active)
same,growth inhibition,[12]; [15],1%
same,growth inhibition,[12]; [16],-1%
same,growth inhibition,[12]; at 50.0 µM,45.6%
same,growth inhibition,[13]; at 1.2 µM,-40%
same,growth inhibition,[13]; at 3.7 µM,0%
same,growth inhibition,[13]; [15],-14%
same,growth inhibition,[13]; at 11.0 µM,0%
same,growth inhibition,[13]; at 33.0 µM,18%
same,growth inhibition,[13]; [16],2%
same,growth inhibition,[13]; at 50.0 µM,79.1% (active)
same,growth inhibition,[13]; at 100.0 µM,91% (active)
same,growth inhibition,[14]; at 1.2 µM,-1%
same,growth inhibition,[14]; at 3.7 µM,0%
same,growth inhibition,[14]; at 11.0 µM,0%
same,growth inhibition,[14]; at 33.0 µM,16%
same,growth inhibition,[14]; at 100.0 µM,85% (active)
same,growth inhibition,[1]; at 1.2 µM,0%
same,growth inhibition,[1]; at 3.7 µM,1%
same,growth inhibition,[1]; at 11.0 µM,4%
same,growth inhibition,[1]; at 33.0 µM,28%
same,growth inhibition,[1]; at 100.0 µM,88% (active)
same,growth inhibition,[2]; [15],-3%
same,growth inhibition,[2]; [16],21%
same,growth inhibition,[2]; at 50.0 µM,74.5% (active)
same,growth inhibition,[3]; at 1.2 µM,-2%
same,growth inhibition,[3]; at 3.7 µM,-2%
same,growth inhibition,[3]; at 11.0 µM,0%
same,growth inhibition,[3]; at 33.0 µM,23%
same,growth inhibition,[3]; at 100.0 µM,91% (active)
COC(=O)/C=C1/OC(c2ccc(Br)cc2)=C(Br)C1=O,growth inhibition,[4]; at 1.2 µM,-25%
same,growth inhibition,[4]; at 3.7 µM,-22%
same,growth inhibition,[4]; at 11.0 µM,-18%
same,growth inhibition,[4]; at 33.0 µM,-7%
same,growth inhibition,[4]; at 100.0 µM,38%
same,growth inhibition,[5]; at 1.2 µM,-16%
same,growth inhibition,[5]; at 3.7 µM,-13%
same,growth inhibition,[5]; at 11.0 µM,-29%
same,growth inhibition,[5]; at 33.0 µM,-11%
same,growth inhibition,[5]; at 100.0 µM,16%
same,growth inhibition,[6]; at 1.2 µM,-6%
same,growth inhibition,[6]; at 3.7 µM,-7%
same,growth inhibition,[6]; at 11.0 µM,0%
same,growth inhibition,[6]; at 33.0 µM,59%
same,growth inhibition,[6]; at 100.0 µM,97% (active)
same,growth inhibition,[7]; at 1.2 µM,-35%
same,growth inhibition,[7]; at 3.7 µM,-28%
same,growth inhibition,[7]; [15],3%
same,growth inhibition,[7]; at 11.0 µM,-5%
same,growth inhibition,[7]; at 33.0 µM,-11%
same,growth inhibition,[7]; [16],36%
same,growth inhibition,[7]; at 50.0 µM,17.6%
same,growth inhibition,[7]; at 100.0 µM,65%
same,growth inhibition,[8]; at 1.2 µM,9%
same,growth inhibition,[8]; at 3.7 µM,-1%
same,growth inhibition,[8]; [15],18%
same,growth inhibition,[8]; at 11.0 µM,-5%
same,growth inhibition,[8]; at 33.0 µM,8%
same,growth inhibition,[8]; [16],85% (active)
same,growth inhibition,[8]; at 50.0 µM,18.8%
same,growth inhibition,[8]; at 100.0 µM,71% (active)
same,growth inhibition,[9]; at 1.2 µM,-4%
same,growth inhibition,[9]; at 3.7 µM,-16%
same,growth inhibition,[9]; at 11.0 µM,-15%
same,growth inhibition,[9]; at 33.0 µM,-21%
same,growth inhibition,[9]; at 100.0 µM,78% (active)
same,growth inhibition,[10]; [15],12%
same,growth inhibition,[10]; [16],16%
same,growth inhibition,[10]; at 50.0 µM,86.2% (active)
same,growth inhibition,[11]; at 1.2 µM,8%
same,growth inhibition,[11]; at 3.7 µM,10%
same,growth inhibition,[11]; at 11.0 µM,10%
same,growth inhibition,[11]; at 33.0 µM,26%
same,growth inhibition,[11]; at 100.0 µM,59%
same,growth inhibition,[12]; [15],2%
same,growth inhibition,[12]; [16],14%
same,growth inhibition,[12]; at 50.0 µM,33.8%
same,growth inhibition,[13]; at 1.2 µM,20%
same,growth inhibition,[13]; at 3.7 µM,6%
same,growth inhibition,[13]; [15],32%
same,growth inhibition,[13]; at 11.0 µM,-12%
same,growth inhibition,[13]; at 33.0 µM,70% (active)
same,growth inhibition,[13]; [16],40%
same,growth inhibition,[13]; at 50.0 µM,72.8% (active)
same,growth inhibition,[13]; at 100.0 µM,95% (active)
same,growth inhibition,[14]; at 1.2 µM,-18%
same,growth inhibition,[14]; at 3.7 µM,-4%
same,growth inhibition,[14]; at 11.0 µM,-14%
same,growth inhibition,[14]; at 33.0 µM,-12%
same,growth inhibition,[14]; at 100.0 µM,27%
same,growth inhibition,[1]; at 1.2 µM,-18%
same,growth inhibition,[1]; at 3.7 µM,-16%
same,growth inhibition,[1]; at 11.0 µM,-17%
same,growth inhibition,[1]; at 33.0 µM,-27%
same,growth inhibition,[1]; at 100.0 µM,16%
same,growth inhibition,[2]; [15],11%
same,growth inhibition,[2]; [16],49%
same,growth inhibition,[3]; at 1.2 µM,-30%
same,growth inhibition,[3]; at 3.7 µM,-14%
same,growth inhibition,[3]; at 11.0 µM,-12%
same,growth inhibition,[3]; at 33.0 µM,41%
same,growth inhibition,[3]; at 100.0 µM,92% (active)
